This note sets out measurements from PubChem BioAssay (EPA / NIEHS).

Active and inactive are the calls of the source. How the source made its calls: active means hit-call score of the fitted dose curve at least 0.9, where 1 is the maximum; inactive means score below 0.9.

The nature of assay [1]: ATG_E_Box_CIS: Attagene CIS-FACTORIAL HepG2 Assay for human Enhancer Box (E-box) (AID 2282936). To be noted: HepG2 E-box cis-reporter transcription, actives raise or lower the signal. The gist of the method:
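DMSO served as negative control and baseline for bidirectional fitting. Human hepatoma HepG2 cells, transiently transfected with cis-reporter constructs, were dosed 24 h; reporter mRNA read by RT-PCR and capillary electrophoresis.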

A short description of assay [2]: ATG_M_61_CIS: Attagene CIS-FACTORIAL HepG2 Assay for M61 Transcription Factor (Internal Marker) (AID 2282937). To be noted: HepG2 Attagene CIS-FACTORIAL M61 internal marker reporter; actives raise or lower the signal. The procedure, abridged: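 Fluorescence from labelled cDNA fragments, separated by capillary electrophoresis, quantifies reporter induction. HepG2 cells bearing transiently transfected cis-promoter MRTUs were incubated with test chemical for 24 h; DMSO defined baseline for gain/loss fitting.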

A short description of assay [3]: ATG_EGR_CIS: Attagene CIS-FACTORIAL HepG2 Assay for human Early Growth Response 1 (EGR1) (AID 2282938). To be noted: HepG2 Attagene CIS-FACTORIAL EGR reporter mRNA; actives raise or lower the signal. The gist of the method: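 Cell-based multiplex transcription assay: HepG2 carrying transfected cis-element reporter units, 24 h chemical treatment. Fluorescence from capillary electrophoresis of RT-PCR products gives mRNA levels; fitting is bidirectional relative to DMSO.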

Assay [4] can be described thus: ATG_M_19_CIS: Attagene CIS-FACTORIAL HepG2 Assay for M19 Transcription Factor (Internal Marker) (AID 2282939). The settings on record: HepG2 Attagene CIS-FACTORIAL M19 internal marker reporter; actives raise or lower the signal. The procedure, abridged: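 HepG2 cells transiently transfected with cis-regulated multiplexed reporter units, dosed 24 h. Reporter mRNA quantified by RT-PCR and capillary electrophoresis; internal background marker fitted bidirectionally versus DMSO.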

Assay [5] is described as follows: ATG_Ets_CIS: Attagene CIS-FACTORIAL HepG2 Assay for human Erythroblast Transformation Specific (ETS) (AID 2282941). The settings on record: HepG2 ETS cis-reporter transcription, actives raise or lower the signal. The gist of the method:
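HepG2 cells transfected with multiple cis-regulated reporter units measuring endogenous ETS-driven transcription, 24 h after dosing. Reporter mRNA quantified by RT-PCR with capillary electrophoresis; bidirectional fit relative to DMSO.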

Assay [6] concerns the target Hepatocyte nuclear factor 3-beta (Homo sapiens) (UniProt Q9Y261). The assay is described as follows: ATG_FoxA2_CIS: Attagene CIS-FACTORIAL HepG2 Assay for human Forkhead box A2 (FOXA2) (AID 2282942). The settings on record: HepG2 cis-reporter transcription factor activity, 24 h; actives raise or lower the signal. The gist of the method: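 In transiently transfected human HepG2 cells, promoter-driven reporter mRNA levels after 24 h chemical exposure are determined via RT-PCR with capillary electrophoresis. DMSO serves as baseline for bidirectional fitting.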

Assay [7] can be described thus: ATG_FoxO_CIS: Attagene CIS-FACTORIAL HepG2 Assay for human Forkhead box O (FoxO) (AID 2282943). The settings on record: HepG2 Attagene cis-reporter, FoxO element, mRNA; actives raise or lower the signal. The procedure, abridged:
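Endogenous transcription factor activity read from multiplexed cis-promoter reporter transcripts in transiently transfected HepG2, 24 h after dosing. Reporter RNA measured via RT-PCR plus capillary electrophoresis of FAM-labeled products; gain or loss relative to DMSO.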

Assay [8] can be described thus: ATG_GATA_CIS: Attagene CIS-FACTORIAL HepG2 Assay for human GATA Binding Protein (AID 2282944). The settings on record: HepG2 GATA cis-element reporter, Attagene multiplex mRNA; actives raise or lower the signal. The gist of the method:
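HepG2 cells transiently transfected with multiplexed cis-element reporter units measure endogenous GATA activity; after 24 h compound exposure, reporter mRNA quantified by RT-PCR and capillary electrophoresis. Changes fitted in both directions vs DMSO.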

Assay [9] can be described thus: ATG_GLI_CIS: Attagene CIS-FACTORIAL HepG2 Assay for human Zinc Finger Protein GLI1 (AID 2282945). To be noted: HepG2, Attagene cis-factorial reporter mRNA, GLI element; actives raise or lower the signal. The gist of the method:
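Bidirectional curve fits relative to DMSO, using reporter mRNA levels from RT-PCR plus capillary electrophoresis. Cells were HepG2 transiently carrying cis-regulated reporter constructs, harvested 24 h after dosing.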

In assay [10] the target is Bile acid receptor (Homo sapiens) (UniProt Q96RI1). The assay is described as follows: ATG_IR1_CIS: Attagene CIS-FACTORIAL HepG2 Assay for human Nuclear Receptor Subfamily 1 Group H Member 4 (NR1H4), IR1 submotif (AID 2282946). To be noted: IR1 reporter transcription, actives raise or lower the signal. The gist of the method:
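Cells (human HepG2) carry transiently transfected cis-promoter reporter transcription units. Compounds are incubated 24 h, total RNA is reverse-transcribed and amplified, and labelled fragments are resolved by capillary electrophoresis. Curves use DMSO as baseline.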

Assay [11] is described as follows: ATG_GRE_CIS: Attagene CIS-FACTORIAL HepG2 Assay for human Glucocorticoid Response Elements (GRE) (AID 2282947). The settings on record: HepG2 GRE cis-reporter, Attagene multiplex mRNA; actives raise or lower the signal. The gist of the method:
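Assay uses human hepatoma HepG2 cells transfected with cis-promoter reporter units, exposed 24 h. mRNA from reporters detected by RT-PCR plus capillary electrophoresis; DMSO serves as negative control and baseline.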

Assay [12] in a line: ATG_M_32_CIS: Attagene CIS-FACTORIAL HepG2 Assay for M32 Transcription Factor (Internal Marker) (AID 2282949).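 Further: background control marker of the multiplexed CIS panel rather than a real target.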 The settings on record: HepG2 Attagene cis-factorial M32 reporter, mRNA; actives raise or lower the signal. The gist of the method: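 Following 24 h chemical exposure of HepG2 cells transiently expressing cis-promoter reporter constructs, reporter transcript levels were determined by RT-PCR with fluorescent labelling and capillary electrophoresis, then fitted bidirectionally against DMSO.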

The nature of assay [13]: ATG_M_06_CIS: Attagene CIS-FACTORIAL HepG2 Assay for M06 Transcription Factor (Internal Marker) (AID 2282950). The settings on record: HepG2 Attagene CIS-FACTORIAL M06 internal marker reporter; actives raise or lower the signal. The gist of the method: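 Internal background marker within multiplexed cis-reporter HepG2 system. Cells transiently transfected, dosed 24 h; reporter mRNA measured by RT-PCR, HpaI digestion and capillary electrophoresis. Bidirectional fit relative to DMSO.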

Assay [14] deals with Hepatocyte nuclear factor 6 (Homo sapiens) (UniProt Q9UBC0). The assay is described as follows: ATG_HNF6_CIS: Attagene CIS-FACTORIAL HepG2 Assay for human Hepatocyte Nuclear Factor 6 (HNF6) (AID 2282952). The settings on record: HepG2 Attagene cis-factorial HNF6 reporter transcription; actives raise or lower the signal. The procedure, abridged: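 HepG2 cells transiently transfected with cis-element-driven multiplexed reporter units measuring endogenous transcription factor activity. After 24 h exposure, reporter mRNA quantified by RT-PCR, FAM-labelled fragments and capillary electrophoresis; bidirectional fitting versus DMSO.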

Assay [15] has as its target Heat shock factor protein 1 (Homo sapiens) (UniProt Q00613). The assay is described as follows: ATG_HSE_CIS: Attagene CIS-FACTORIAL HepG2 Assay for human Heat Shock Transcription Factor 1 (HSE) (AID 2282953). The settings on record: HepG2 HSE cis-reporter, Attagene RNA transcription; actives raise or lower the signal. The procedure, abridged:
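HepG2 cells transfected with cis-promoter reporter units sensing endogenous transcription factor activity; reporter mRNA quantified 24 h post-dose by RT-PCR and capillary electrophoresis of 6-FAM-labelled products. Bidirectional fitting against DMSO.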

Assay [16] is described as follows: ATG_MRE_CIS: Attagene CIS-FACTORIAL HepG2 Assay for human Metal Responsive Element (MRE) (AID 2282954). The settings on record: HepG2 MRE cis-reporter transcription, Attagene multiplex; actives raise or lower the signal. The procedure, abridged: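 After a 24 h chemical exposure, transiently transfected HepG2 cells yield RNA whose reporter sequences are amplified, FAM-labelled and sized by capillary electrophoresis. Curves are fitted bidirectionally relative to DMSO.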

Assay [17] in a line: ATG_ISRE_CIS: Attagene CIS-FACTORIAL HepG2 Assay for human Interferon Regulatory Factor 1 (IRF1) binding to an Interferon-Stimulated Response Element (ISRE) (AID 2282948). The settings on record: HepG2 ISRE cis-reporter (Attagene), mRNA transcription readout; actives raise or lower the signal. The procedure, abridged: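 Transiently transfected HepG2 cells carrying cis-element reporter units, dosed 24 hours. Reporter mRNA quantified by RT-PCR, fluorescent primer extension, HpaI digestion and capillary electrophoresis. Bidirectional fitting relative to DMSO.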

In assay [18] the target is Hypoxia-inducible factor 1-alpha (Homo sapiens) (UniProt Q16665). Kind of assay: ATG_HIF1a_CIS: Attagene CIS-FACTORIAL HepG2 Assay for human Hypoxia Inducible Factor 1 (HIF1A) (AID 2282951). The settings on record: HepG2 Attagene cis-factorial HIF1a reporter transcription; actives raise or lower the signal. The procedure, abridged:
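In this multiplexed cell assay, HepG2 cells bearing transfected cis reporters are dosed for 24 h and reporter mRNA is read by RT-PCR plus capillary electrophoresis; signal increases and decreases are both scored against DMSO.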

Assay [19] can be described thus: ATG_PBREM_CIS: Attagene CIS-FACTORIAL HepG2 Assay for human Phenobarbital-responsive Enhancer Module (PBREM) (AID 2282955). The settings on record: HepG2 PBREM cis-reporter, Attagene multiplexed transcription; actives raise or lower the signal. The procedure, abridged: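 After a 24 h incubation with test chemical, transfected HepG2 cells yield total RNA; reporter-specific RT-PCR products are fluorescently labelled, HpaI-digested and resolved by capillary electrophoresis against ROX size standards.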

Assay [20] is described as follows: ATG_ERE_CIS: Attagene CIS-FACTORIAL HepG2 Assay for Estrogen Response Element (ERE) (AID 2282940). To be noted: HepG2 ERE cis-reporter, Attagene RNA transcript; actives raise or lower the signal. The gist of the method: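 HepG2 cells transiently transfected with multiplexed cis-element reporter units, measuring endogenous transcription factor activity; ERE reporter mRNA quantified after 24 h exposure by RT-PCR, fluorescent labelling, HpaI digestion and capillary electrophoresis. Bidirectional change versus DMSO.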

Sequence of Hepatocyte nuclear factor 6 (Homo sapiens) (Q9UBC0 whole entry, looked up, the tested form may be a part): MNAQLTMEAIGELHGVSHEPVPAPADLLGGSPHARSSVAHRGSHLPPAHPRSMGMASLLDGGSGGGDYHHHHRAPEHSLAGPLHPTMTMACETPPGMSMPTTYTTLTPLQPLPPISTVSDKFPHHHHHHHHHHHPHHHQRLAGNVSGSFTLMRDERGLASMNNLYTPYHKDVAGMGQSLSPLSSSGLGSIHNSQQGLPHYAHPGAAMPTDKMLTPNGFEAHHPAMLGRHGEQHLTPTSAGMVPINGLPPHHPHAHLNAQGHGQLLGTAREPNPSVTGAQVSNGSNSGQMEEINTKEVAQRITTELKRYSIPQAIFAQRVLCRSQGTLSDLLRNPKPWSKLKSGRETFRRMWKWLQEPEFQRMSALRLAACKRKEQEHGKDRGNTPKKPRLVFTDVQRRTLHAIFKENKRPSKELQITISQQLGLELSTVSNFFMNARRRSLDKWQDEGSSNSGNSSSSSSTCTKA
Sequence of Hepatocyte nuclear factor 3-beta (Homo sapiens) (Q9Y261 whole entry, looked up): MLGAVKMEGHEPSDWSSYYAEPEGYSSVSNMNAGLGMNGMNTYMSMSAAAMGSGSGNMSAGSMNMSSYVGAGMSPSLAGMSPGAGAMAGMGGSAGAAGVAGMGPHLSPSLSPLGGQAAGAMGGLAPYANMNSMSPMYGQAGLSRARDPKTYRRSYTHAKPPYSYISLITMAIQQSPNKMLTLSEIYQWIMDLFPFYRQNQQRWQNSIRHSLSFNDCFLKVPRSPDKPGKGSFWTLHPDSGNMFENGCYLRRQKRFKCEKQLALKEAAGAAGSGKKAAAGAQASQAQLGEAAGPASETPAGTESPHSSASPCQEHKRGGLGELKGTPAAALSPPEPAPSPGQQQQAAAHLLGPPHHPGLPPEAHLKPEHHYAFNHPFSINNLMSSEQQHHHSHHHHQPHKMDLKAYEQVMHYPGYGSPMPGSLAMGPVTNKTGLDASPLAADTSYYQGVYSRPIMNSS
Sequence of Bile acid receptor (Homo sapiens) (Q96RI1 whole entry, looked up, the tested form may be a part): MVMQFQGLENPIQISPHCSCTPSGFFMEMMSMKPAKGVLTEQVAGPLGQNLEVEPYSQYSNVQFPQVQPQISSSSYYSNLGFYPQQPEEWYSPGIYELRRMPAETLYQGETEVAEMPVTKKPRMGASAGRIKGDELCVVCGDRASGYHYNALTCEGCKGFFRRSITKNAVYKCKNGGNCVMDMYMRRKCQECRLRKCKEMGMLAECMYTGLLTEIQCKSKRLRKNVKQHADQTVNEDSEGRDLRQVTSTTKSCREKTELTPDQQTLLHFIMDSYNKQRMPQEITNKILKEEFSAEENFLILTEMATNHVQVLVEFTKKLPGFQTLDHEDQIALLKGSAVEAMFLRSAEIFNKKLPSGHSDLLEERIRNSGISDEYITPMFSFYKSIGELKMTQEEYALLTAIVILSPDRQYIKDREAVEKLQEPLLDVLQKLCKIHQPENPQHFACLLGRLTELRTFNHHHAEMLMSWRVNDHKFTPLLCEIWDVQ
Sequence of Heat shock factor protein 1 (Homo sapiens) (Q00613 whole entry, looked up): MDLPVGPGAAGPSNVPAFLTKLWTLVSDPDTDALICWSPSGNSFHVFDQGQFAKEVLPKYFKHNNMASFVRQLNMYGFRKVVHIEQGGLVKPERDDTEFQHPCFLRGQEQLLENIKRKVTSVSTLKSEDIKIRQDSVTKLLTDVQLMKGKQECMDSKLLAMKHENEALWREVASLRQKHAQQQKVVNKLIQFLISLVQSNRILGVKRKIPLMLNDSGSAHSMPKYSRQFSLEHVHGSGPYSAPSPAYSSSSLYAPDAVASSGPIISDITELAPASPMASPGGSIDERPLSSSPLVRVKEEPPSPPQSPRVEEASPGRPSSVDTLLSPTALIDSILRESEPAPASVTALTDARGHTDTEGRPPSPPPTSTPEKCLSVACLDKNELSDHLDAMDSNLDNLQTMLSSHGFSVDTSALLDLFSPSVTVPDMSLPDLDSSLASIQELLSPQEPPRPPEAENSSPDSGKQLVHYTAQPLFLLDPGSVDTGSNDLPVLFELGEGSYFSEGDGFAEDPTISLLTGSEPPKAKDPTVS
Sequence of Hypoxia-inducible factor 1-alpha (Homo sapiens) (Q16665 whole entry, looked up): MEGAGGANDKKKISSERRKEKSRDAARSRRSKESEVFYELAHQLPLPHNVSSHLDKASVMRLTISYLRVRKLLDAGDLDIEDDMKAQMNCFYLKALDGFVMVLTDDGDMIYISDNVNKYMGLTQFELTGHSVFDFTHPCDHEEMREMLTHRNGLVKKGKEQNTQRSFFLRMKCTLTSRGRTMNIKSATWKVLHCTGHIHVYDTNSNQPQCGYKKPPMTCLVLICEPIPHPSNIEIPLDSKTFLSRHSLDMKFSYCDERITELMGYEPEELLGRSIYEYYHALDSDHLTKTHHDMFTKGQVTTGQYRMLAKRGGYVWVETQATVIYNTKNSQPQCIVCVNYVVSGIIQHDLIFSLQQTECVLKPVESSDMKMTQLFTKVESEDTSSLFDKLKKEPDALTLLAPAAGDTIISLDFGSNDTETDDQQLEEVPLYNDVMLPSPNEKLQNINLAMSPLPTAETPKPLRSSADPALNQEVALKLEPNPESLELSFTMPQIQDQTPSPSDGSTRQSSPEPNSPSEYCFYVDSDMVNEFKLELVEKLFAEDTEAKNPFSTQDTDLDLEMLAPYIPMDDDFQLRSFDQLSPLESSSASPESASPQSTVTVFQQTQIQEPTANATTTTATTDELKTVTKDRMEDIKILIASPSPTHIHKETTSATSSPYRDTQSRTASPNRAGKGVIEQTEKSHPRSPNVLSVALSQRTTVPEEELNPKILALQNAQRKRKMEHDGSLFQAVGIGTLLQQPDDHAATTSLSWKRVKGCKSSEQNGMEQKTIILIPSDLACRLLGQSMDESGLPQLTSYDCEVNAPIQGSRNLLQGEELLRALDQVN

In the case of `CCOP(=O)(OCC)Oc1cc(C)nc(C(C)C)n1`, the outcome in assay [1], in assay [2], in [3], in assay [4], in assay [5] and in assay [6] was inactive. The call in assay [7], in assay [8], in [9], in assay [10], in [11] and in assay [12] was inactive. The outcome in [13], in assay [14], in assay [15] and in [16] was inactive.
Take `CCC(CC)Nc1c([N+](=O)[O-])cc(C)c(C)c1[N+](=O)[O-]`: the result in assay [1], in assay [2], in assay [3], in assay [4], in assay [5] and in assay [6] was inactive. Further, the compound was classed as inactive in [7], in [8], in [9], in [11], in [12] and in [13]. The result in assay [18], in assay [14], in [15] and in assay [19] was inactive. The AC50 (usually the midpoint of the concentration-response curve, whichever way the signal moves) in assay [10] was 50 µM (active); in assay [17] it was 50 µM (active); in assay [16] it was 28.9 µM (active).
Take `CC(C)N(C(=O)SCC(Cl)=C(Cl)Cl)C(C)C`: the outcome in assay [1], in [2], in [3], in assay [4], in assay [5] and in [6] was inactive. Moreover, the outcome in assay [7], in assay [8], in assay [9], in [11], in assay [17] and in assay [12] was inactive. Besides, the result in [13], in assay [18], in assay [14], in [15] and in assay [19] was inactive. Besides, the AC50 is 19.9 µM (active) in [10] and 29.1 µM (active) in assay [16].
On to `FC(F)C(F)(F)OCC(Cn1cncn1)c1ccc(Cl)cc1Cl` (centres undefined), for which the outcome in assay [1], in assay [2], in [4], in [5], in assay [7] and in assay [8] was inactive. Besides, the call in assay [9], in assay [10], in [11], in [12], in assay [13] and in assay [14] was inactive. For the same compound, the AC50 in [3] is 50 µM (active); in assay [6], 50 µM (active); in [15], 81.4 µM (active); in assay [16] it was 69.3 µM (active).
As to `Nc1nc(N)nc(NC2CC2)n1`, the outcome in assay [1], in assay [2], in assay [3], in assay [4], in assay [5] and in assay [6] was inactive. Further, the compound was called inactive in assay [7], in assay [8], in assay [9], in assay [10], in [11] and in [17]. Besides, the compound was called inactive in [12], in assay [13], in assay [14], in assay [15] and in assay [16].
With `O=c1ccc(=O)[nH][nH]1`, the result in [1], in assay [2], in assay [3], in assay [4], in assay [5] and in assay [6] was inactive. For the same compound, the compound was called inactive in assay [7], in assay [8], in assay [9], in assay [10], in assay [17] and in [12]. The call in [13], in assay [18], in assay [14], in assay [15] and in assay [16] was inactive.
On to `COP(=O)(OC)OC(Br)C(Cl)(Cl)Br` (centres undefined), for which the result in assay [1], in assay [2], in [3], in assay [4], in [20] and in assay [5] was inactive. For the same compound, the compound was classed as inactive in assay [6], in assay [7], in [8], in assay [9], in [10] and in [11]. Further, the result in assay [17], in assay [12], in assay [13], in assay [18], in assay [14] and in assay [15] was inactive. The compound was called inactive in assay [16] and in assay [19].
